Structures are written as SMILES. Inconclusive results are not listed. Entries that show only a call come without a potency. Active and inactive are the calls of the source. The call rests on the fitted dose curve; in most records, active means well fitted inhibition curve with a large enough effect; inconclusive means small, poorly fitted or top-dose-only effect, or effect the other way; inactive means no such curve, though single readings can be large or run the other way.
Potency means the concentration at half of the fitted maximal effect.

This test can be described thus: Quantitative high throughput screen for delayed death inhibitors of the malarial parasite plastid, 96 hour incubation (AID 488745). Further: nearly all actives have a fitted effect of over 70% in size. The note with it: Plasmodium falciparum growth; series mostly up to 28.7 µM. The text has this: NIH Molecular Libraries Probe Production Network [MLPCN]
NIH Chemical Genomics Center [NCGC]
Assay Provider: David Fidock and Eric Ekland, Columbia University
The goal of this screen is to discover new antimalarial compounds that act by inhibiting the development of the apicoplast in the malarial parasite Plasmodium falciparum. The biochemical processes that make this organelle essential for erythrocytic stage parasites are not well understood. However, antibiotics such as azithromycin and tetracycline, which target the apicoplast translational machinery, have a potent antimalarial effect.
We have developed a cell-based assay that measures parasite growth based on the expression of an integrated copy of a firefly luciferase reporter. To detect small molecules that cause this 'delayed death' phenotype, erythrocytes infected with the luciferase-expressing parasites were incubated with compounds for either one or two generations, corresponding to 48 and 96 hours, respectively. Compounds that inhibit parasite growth in the second generation, but not the first, should be enriched in antimalarials that target the apicoplast. Growth inhibition is detected by a decrease in luciferase activity
Four microliters of culture medium (RPMI 1640 with 0.5% w/v Albumax (GIBCO), 24 mM sodium bicarbonate and 10 ug/mL gentamycin) were dispensed by a Multi-drop Combi into white solid 1536-well plates (Grenier) and 23 nL compound was added by a pin tool. Four microliters of infected erythrocytes (2% hematocrit, 0.1% parasitemia final concentration) in culture medium were dispensed and the plates incubated for 96 hours at 37 C in 5% CO2. Two microliters of luciferase detection reagent was added and luminescence was detected by a ViewLux (PerkinElmer) reader
On to `COc1ccccc1N1CCN(CCN(C(=O)c2ccc(F)cc2)c2ccccn2)CC1`, for which the Potency entry was “inactive”.

For `O=S(=O)(c1cccc2c(Cl)cccc12)N1CCCNCC1`, the Potency result is “inactive”.

`C=CCn1c(=O)c2c(nc(-c3ccc(S(=O)(=O)O)cc3)n2C)n(C)c1=O`: the Potency result was “inactive”.

As to `CCCCCC(O)CCCC(=O)O` (stereo not given), the Potency result was “inactive”.

Consider `O=C(O)C1=CCCN(CCON=C(c2ccccc2)c2ccccc2)C1`, for which the Potency entry was “inactive”.

For `CCCOC(=O)c1c(-c2ccccc2)nc(CC)c(C(=O)SCC)c1CCC`, the Potency was 14.7 µM (active).

With `COc1ccccc1N1CCN(CCCNc2c(C)c(=O)n(C)c(=O)n2C)CC1`, the Potency was 14.7 µM (active).

On to `CC1C(=O)N(C)C(=O)c2nc[nH]c21` (stereo not given), for which the Potency entry was “inactive”.

Consider `NC1CCN(O)C1=O` (stereo not given), for which the Potency result was “inactive”.

With `O=[N+]([O-])c1cccc2cn[nH]c12`, the Potency entry was “inactive”.

As to `CN(C)CCC(c1ccc(Br)cc1)c1ccccn1` (stereo not given), the Potency entry is “inactive”.

As to `Cc1ccc([N+](=O)[O-])cc1S(=O)(=O)N(C)C`, the Potency entry is “inactive”.

For the compound `C[C@H](O)C(=O)C1=Nc2c(nc(N)[nH]c2=O)NC1`, the Potency result is “inactive”.

With `C=CC[C@H](N)C(=O)O`, the Potency entry is “inactive”.

Turning to `CCC1(O)CC2CN(CCc3c([nH]c4ccccc34)[C@@](C(=O)OC)(c3cc4c(cc3OC)N(C=O)C3[C@]45CCN4CC=C[C@@](CC)([C@@H](OC(C)=O)[C@]3(O)C(=O)OC)[C@H]45)C2)C1` (stereo not given in full), the Potency is 0.117 µM (active).

`O=C(O)/C=C/c1cnc[nH]1`: the Potency entry was “inactive”.

For `O=c1oc(Cl)c(Cl)c2ccccc12`, the Potency entry was “inactive”.

On to `C[N+](C)(C)CC=O`, for which the Potency entry is “inactive”.

Regarding `CC(=O)/C(C)=N/O`, the Potency result was “inactive”.

Regarding `CC(=O)C(C)=O`, the Potency entry is “inactive”.

With `NC(N)=[N+]1CCc2ccccc2C1`, the Potency entry was “inactive”.

On to `C=CCN1CCc2c(cc(O)c(O)c2Cl)C(c2ccccc2)C1` (stereo not given), for which the Potency was 3.7 µM (active).

Turning to `Cn1cc(C(=O)OCC2CCN(CCNS(C)(=O)=O)CC2)c2ccccc21`, the Potency entry was “inactive”.

`CNc1ncnc2c1ncn2[C@H]1C[C@H](OP(=O)(O)O)[C@@H](COP(=O)(O)O)O1`: the Potency result is “inactive”.

Consider `Nc1ccc(-c2nc3ccc(-c4nc5ccc(N)cc5[nH]4)cc3[nH]2)cc1`, for which the Potency is 0.262 µM (active).

Regarding `O=C(O)C1=CCNCC1`, the Potency entry is “inactive”.

`CC(=O)NCCc1c[nH]c2ccc(O)cc12`: the Potency result is “inactive”.

With `CN(C)C(=O)/N=N/C(=O)N(C)C`, the Potency result was “inactive”.

Take `CCCCS(=N)(=O)CC[C@H](N)C(=O)O` (stereo not given in full): the Potency result was “inactive”.

`COC(=O)C(C)(N)Cc1ccc(O)cc1` (stereo not given): the Potency result was “inactive”.

Regarding `COc1ccc2c(c1)c(CC(=O)O)c(C)n2Cc1ccc(Cl)cc1`, the Potency is 10.4 µM (active).

Consider `O=C(O)C1=CCCNC1`, for which the Potency result is “inactive”.

In the case of `Oc1cc2c(cc1O)C(c1ccccc1)CNCC2` (stereo not given), the Potency entry is “inactive”.

Turning to `NCC(O)c1ccc(O)c(O)c1` (stereo not given), the Potency entry is “inactive”.

As for `[Li+]`, the Potency entry was “inactive”.

Regarding `Oc1ccc(Cn2cc[nH]c2=S)cc1`, the Potency result is “inactive”.

On to `N[C@H](C(=O)O)c1cc(O)cc(O)c1`, for which the Potency result is “inactive”.

Regarding `NC(=O)c1cc[n+](CC2=C(C(=O)O)N3C(=O)[C@@H](NC(=O)[C@@H](c4ccccc4)S(=O)(=O)[O-])[C@H]3SC2)cc1`, the Potency result is “inactive”.

Consider `Cc1cccc(C)c1OCC(N)C(C)C` (stereo not given), for which the Potency result was “inactive”.

For `N[C@H]1CONC1=O`, the Potency result is “inactive”.

These data come from PubChem BioAssay (NCATS).
